The nature of experiment [1]: qHTS assay for small molecules that induce genotoxicity in human embryonic kidney cells expressing luciferase-tagged ATAD5 - cell viability (AID 651634; calls by dose curve; further: nearly all actives have a fitted effect of over 25% in size). Summed up:
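HEK293T ATAD5-luc cells, 2,000/well; compound 15.5 hr, 37C/5% CO2; CellTiter-Fluor 30 min, 37C; fluorescence read.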

Experiment [2] is described as follows: qHTS assay for small molecule disruptors of the mitochondrial membrane potential - cell viability (AID 720634; calls by dose curve;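 further: human HepG2 liver cancer cells; series mostly up to about 83 µM; nearly all actives have a fitted effect of over 20% in size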). Summed up: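 Luminescence from CellTiter-Glo (ATP content) gave viability in HepG2 cells, read in the same wells as the MMP dye assay after 1 hr compound exposure at 37 C.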
The nature of experiment [3]: qHTS assay to test for compound auto fluorescence at 590 nm (red) in HepG2 cells (AID 720674). Summed up:
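Compound auto-fluorescence is scored relative to Rose Bengal sodium, measured at 540/590 nm in live HepG2 cultures after 1 hr compound contact (37 C, 5% CO2).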

Experiment [4] in a line: qHTS assay to test for compound auto fluorescence at 535 nm (green) in HepG2 cells (AID 720675). Background: In qHTS, concentration-response curves come from the screen itself.
Experiment [5] can be described thus: qHTS assay to test for compound auto fluorescence at 460 nm (blue) in HEK293 cells (AID 720678). Summed up: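 Cells were seeded and left to adhere for 4-5 hr at 37C. Compounds were then pin-transferred. After an overnight incubation at 37C under 5% CO2, intrinsic fluorescence at 405/460 nm was measured and referenced to triamterene.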
The nature of experiment [6]: qHTS assay to test for compound auto fluorescence at 590 nm (red) in HEK293 cells (AID 720679). The procedure, abridged: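 Each well held 2,000 HEK293 cells in medium containing 10% dialyzed FBS. Following 4-5 hr attachment at 37C, 23 nL test compound or DMSO was added; plates sat overnight, and red fluorescence (540/590nm) was recorded.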
Experiment [7] in a line: qHTS assay for small molecule agonists of the p53 signaling pathway - cell viability (AID 651633; calls by dose curve;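 further: p53RE-bla HCT reporter cells with a stable beta-lactamase p53 reporter; series mostly up to about 83 µM; nearly all actives have a fitted effect of over 30% in size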). Summed up:
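p53RE-bla cells, seeded at 4,000 per well and rested 5 h at 37 C/5% CO2, received compounds in DMSO for 16 h at 37 C. CellTiter-Glo was then added, and luminescence was read after 30 min at room temperature to gauge cytotoxicity.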

Experiment [8] in a line: qHTS assay for small molecules that induce genotoxicity in human embryonic kidney cells expressing luciferase-tagged ATAD5 (AID 651632). Further: nearly all actives have a fitted effect of over 15% in size. The procedure, abridged:
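Luminescence read-out: after 16 hr compound exposure at 37C, ATAD5-luciferase HEK293T cells received Amplite, 30 min RT, then CCD imaging. A rise in signal marks genotoxic stress.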

Experiment [9] can be described thus: qHTS assay for small molecule disruptors of the mitochondrial membrane potential (AID 720635). Further: potency means the concentration at half of the fitted maximal effect. Summed up: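 HepG2 cells (2,000/well) attached overnight at 37C, then took compound for 1 hr at 37C, 5% CO2. Mito-MPS dye was added for 30 min; fluorescence was read at 490/535 nm (monomers) and 540/590 nm (aggregates).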

Results on 24 compounds are retold here after PubChem BioAssay (Tox21).

Unmarked numbers belong to inactive results. Records with an inconclusive call do not appear. Activity calls are given as the source filed them. Unless noted, the call rests on the fitted dose curve; in most records, active means well fitted curve in the direction sought with a large enough effect in the repeat runs; inconclusive means weak or mixed curves; inactive means no such curve, though single readings can be large; an effect the other way counts as inactive or inconclusive.

Turning to `CC(=O)c1ccc2c(c1)Cc1ccccc1-2`, in experiment [1], the Potency result was “inactive”. Further, the call in experiment [2], in experiment [3], in experiment [4], in [5] and in experiment [6] was inactive.

For `CC(C)CC(C)CC(C)CC(C)COC(=O)c1ccccc1C(=O)OCC(C)CC(C)CC(C)CC(C)C` (stereo not drawn), the call in experiment [7], in experiment [2], in experiment [3], in [4], in [5] and in [6] was inactive. For the same compound, in experiment [1], the Potency result is “inactive”.

Consider `CC[C@H](C)C(=O)O[C@H]1C[C@H](O)C=C2C=C[C@H](C)[C@H](CC[C@@H](O)C[C@@H](O)CC(=O)O)[C@H]21`, for which the call in experiment [7], in experiment [2], in experiment [3], in experiment [4], in experiment [5] and in experiment [6] was inactive. Moreover, in experiment [1], the Potency result is “inactive”.

For the compound `CC(C)=CCOC(=O)c1ccccc1`, the result in experiment [7], in [2], in experiment [3], in experiment [4], in [5] and in experiment [6] was inactive. In [1], the Potency entry was “inactive”.

As for `O=C(O)Cc1ccc(Cl)cc1Cl`, the call in [7], in [2], in [3], in experiment [4], in experiment [5] and in experiment [6] was inactive. For the same compound, the Potency result in [1] is “inactive”.

As for `O=S(=O)(O)c1ccc2cc(O)c(S(=O)(=O)O)cc2c1`, the compound was classed as inactive in [7], in experiment [2], in experiment [3], in [4] and in experiment [6]. Besides, the Potency result in experiment [1] is “inactive”.

Turning to `COc1cc2c(cc1OC)[C@@H]1CC(=O)[C@@H](CC(C)C)CN1CC2`, the Potency result in [8] and in [1] was “inactive” in each case. For the same compound, the outcome in experiment [2], in experiment [3], in experiment [4], in [5] and in [6] was inactive.

`CC/C=C\CC1=C(C)CCC1=O`: the result in [7], in experiment [2], in experiment [3], in [4], in experiment [5] and in [6] was inactive. Further, in [1], the Potency result was “inactive”.

`CCCCCCCCCCl`: the Potency result in [8], in experiment [1] and in experiment [9] was “inactive” throughout. Further, the call in [2], in [3], in experiment [4], in [5] and in [6] was inactive.

With `CC(C)N(c1ccccc1)C(C)C`, the Potency entry in [8] and in [1] was “inactive” in each case. In addition, the compound was called inactive in experiment [2], in experiment [3], in [4], in experiment [5] and in [6].

Take `BrCc1cccc(Oc2ccccc2)c1`: the compound was classed as inactive in experiment [7], in [2], in experiment [3], in experiment [4], in [5] and in [6]. The Potency result in [1] is “inactive”.

As for `COP(=O)(OC)OC(c1ccc(Cl)cc1)P(=O)(OC)OC` (stereo not drawn), the Potency result in experiment [8], in [1] and in experiment [9] was “inactive” each time. In addition, the result in [2], in experiment [3], in experiment [4], in experiment [5] and in experiment [6] was inactive.

For `CC(C)OC(=O)CCCCC(=O)OC(C)C`, the call in experiment [7], in experiment [2], in experiment [3], in experiment [4], in [5] and in experiment [6] was inactive. Also, the Potency result in [1] was “inactive”. The Potency in [9] was 54.6 µM (active).

With `Cc1c(I)c(=O)n(-c2ccccc2)n1C`, the result in experiment [7], in experiment [2], in [3], in experiment [4], in experiment [5] and in experiment [6] was inactive. The Potency entry in experiment [1] was “inactive”.

As to `CCCOC(OCCC)OCCC`, the Potency entry in experiment [8] and in experiment [1] was “inactive” throughout. Also, the outcome in experiment [2], in experiment [3], in [4], in experiment [5] and in [6] was inactive.

Turning to `Nc1cccc(O)c1`, the Potency entry in experiment [8] is “inactive”. The call in experiment [7], in experiment [3], in [4], in experiment [5] and in experiment [6] was inactive.

Regarding `CCCCCCCCSCC`, the outcome in [7], in experiment [2], in experiment [3], in experiment [4], in experiment [5] and in [6] was inactive. Besides, the Potency result in experiment [1] was “inactive”.

For `On1nnc2ccccc21`, the compound was classed as inactive in experiment [7], in experiment [2], in [3], in experiment [4], in experiment [5] and in experiment [6]. For the same compound, the Potency result in experiment [9] was “inactive”.

As for `CCN(CC)CC(=O)Nc1c(C)cccc1C`, the outcome in experiment [7], in experiment [2], in experiment [3], in experiment [4], in experiment [5] and in experiment [6] was inactive. Moreover, the Potency entry in experiment [1] and in experiment [9] was “inactive” in each case.

`CCC(CC)CO`: the compound was classed as inactive in experiment [7], in experiment [2], in [3], in experiment [4], in [5] and in experiment [6]. The Potency entry in [1] and in experiment [9] was “inactive” throughout.

`O=C(O)c1cc(Br)c(O)c(Br)c1`: the compound was classed as inactive in experiment [7], in [2], in experiment [3], in experiment [4], in experiment [5] and in experiment [6]. Also, the Potency entry in [1] and in [9] was “inactive” each time.

For `C=CCCCCCCCCCCCC`, the result in experiment [7], in [2], in experiment [3], in experiment [4], in [5] and in experiment [6] was inactive. Also, the Potency result in experiment [1] and in experiment [9] was “inactive” in each case.

For the compound `CN=C(NC#N)Nc1ccc(C2=NNC(=O)CC2C)cc1` (stereo not drawn), the result in [7], in experiment [2], in experiment [3], in experiment [4], in experiment [5] and in experiment [6] was inactive. In addition, the Potency entry in [1] and in experiment [9] was “inactive” throughout.

For the compound `O=C(Nc1ccc(Cl)c(Cl)c1)C1CC1`, the compound was classed as inactive in experiment [7], in experiment [3], in [4], in [5] and in experiment [6]. In [1], the Potency entry is “inactive”. Moreover, in experiment [9], the Potency was 11.9 µM (active).
